In the library only some 11% were active in any assay of this set; here they are far more common.
Sfp inh = inhibitors of Bacillus subtilis Sfp phosphopantetheinyl transferase; Q9F4F7; Biochemical Sfp PPTase activity, qHTS; Potency, µM, hits mostly inhibitors; 310,000 compounds, 3.5% hits; AID 1490;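 further: the enzyme is Sfp with the accession as filed and its product quenches rhodamine fluorescence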
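With Hepes-Na pH 7.6 buffer containing 10 mM MgCl2, Sfp (15 nM) modified BHQ-2-YbbR (12.5 uM) using rhodamine-CoA (5 uM). Two reads 30 minutes apart at 525/598 nm yielded each well's rate.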
G9a inh = inhibitors of human histone lysine methyltransferase G9a; G9a H3K9 monomethylation, AlphaScreen, 2 h; 350,000 compounds, 8.8% hits; Q96KQ7; Potency, µM (series often up to 102 µM), hits mostly inhibitors; further: nearly all actives have a fitted effect of over 75% in size
Target sequence (Q96KQ7 913-1193 limits assumed): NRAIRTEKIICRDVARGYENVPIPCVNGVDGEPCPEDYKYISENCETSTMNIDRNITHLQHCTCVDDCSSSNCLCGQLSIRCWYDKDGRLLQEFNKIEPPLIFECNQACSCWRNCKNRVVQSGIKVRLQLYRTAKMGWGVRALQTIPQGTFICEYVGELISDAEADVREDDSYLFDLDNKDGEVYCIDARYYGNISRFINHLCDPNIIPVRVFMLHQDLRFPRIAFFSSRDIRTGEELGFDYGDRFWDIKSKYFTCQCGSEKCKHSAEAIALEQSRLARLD
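G9a (20 nM) was preincubated 15 min with compound, then reacted 2 h at room temperature with 500 nM biotin-H3K9 peptide and 20 µM SAM. Monomethyl-H3K9 detected by AlphaScreen using anti-H3K9me1 antibody.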
Tau fluor counter = counter-screen for tau fibril formation inhibitors; Potency, µM (series often up to 57.7 µM); tau K18 P301L Alexa594 fluorescence, heparin fibrillization; 280,000 compounds, 0.93% hits; AID 1463; further: nearly all actives have a fitted effect of over 55% in size
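Human tau K18 P301L (15 uM unlabeled, 0.24 uM Alexa 594-labeled) in 100 mM sodium acetate pH 7 with 20 uM heparin, 6 hr at 37 C. ThT 30 uM added, 1 hr ambient; Alexa 594 FP and total fluorescence read at 555/632 nm.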
Coupling enz = inhibits coupling enzyme system, counter-screen for aldolase hits | coupling enzyme system counterscreen, AmpLite Red fluorescence | activity change, negative = inhibition, % at 58.2 µM, hits read low | 290,000 compounds, 0.67% hits; in the data active means activity change below about -30%
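First, compound is pin-transferred into glyceraldehyde-3-phosphate coupling-enzyme reagent at 57.5 uM final and held 10 min at RT. Next, substrate, coupling system and AmpLite Red are added. After 20 min RT, fluorescence (525/598 nm) is read.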
Tau ThT inhib = tau fibrillization inhibition (ThT binding); P10636; recombinant tau K18 P301L, heparin-induced fibrillization, ThT fluorescence; Potency, µM (doses to about 57.4 µM), most hits filed as inhibitors; 270,000 compounds, 2.1% hits; further: nearly all actives have a fitted effect of over 55% in size
Target sequence (P10636 561-689 P618L limits assumed): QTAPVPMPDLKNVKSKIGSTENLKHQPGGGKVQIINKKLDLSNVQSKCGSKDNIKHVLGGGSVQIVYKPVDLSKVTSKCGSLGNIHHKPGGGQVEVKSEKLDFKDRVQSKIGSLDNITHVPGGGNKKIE
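Using a mix of unlabeled (15 uM) and Alexa 594-labeled (0.24 uM) tau K18 P301L, heparin-triggered fibrillization over 6 hr at 37 C was scored by ThT fluorescence.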
Tau fibril FP = tau fibrillization inhibition (FP). K18 P301L tau heparin fibrillization, Alexa594 FP, 6 h. Potency, µM (series often up to 57.7 µM), usual class: inhibitors. 280,000 compounds, 0.39% hits; further: nearly all actives have a fitted effect of over 55% in size
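Quantitative HTS format: compounds meet 15 uM recombinant K18 P301L tau and Alexa 594-tau tracer in 100 mM sodium acetate pH 7; 20 uM heparin triggers fibrillization at 37 C over 6 hr; FP gives the signal.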
Of the large screens only hits and unclear results are named; the others gave an inactive call; ! = not active in a repeat. Unless noted, the call rests on the fitted dose curve; in most records, active means well fitted curve in the direction sought with a large enough effect; inconclusive means small, poorly fitted or top-dose-only effect, or another doubt; inactive means no such curve, though single readings can be large; an effect the other way counts as inactive or inconclusive.

COc1ccc(OCC(=O)NNC(=S)NC(=O)c2ccc(Br)o2)cc1	G9a inh 22.4µM (no result: Tau fluor counter, Coupling enz, Tau ThT inhib, Tau fibril FP)
Cn1c(=O)[nH]c(NC2CCCCC2)c(N=O)c1=O	G9a inh inconclusive
O=C(O)c1cc(-c2ccc(/C=C3\NC(=O)N(c4ccccc4)C3=O)o2)ccc1Cl	Sfp inh 79µM, G9a inh 45µM, Tau ThT inhib inconclusive
CCC(=O)Nc1c(C#N)c2nc3ccccc3nc2n1C1CCCCC1	none
Cc1nc(N2C(=O)C(=O)/C(=C(/O)c3ccccc3)C2c2ccco2)sc1C (stereo unspecified)	G9a inh inconclusive
COc1ccc(C2CC(=O)n3nc(C45CC6CC(CC(C6)C4)C5)nc3S2)cc1OC (stereo unspecified)	G9a inh 11µM
CCN(CC)c1ccc(NC(=O)c2cccnc2)cc1	G9a inh 10µM, Tau ThT inhib inconclusive
Cc1cc(C)cc(NC(=S)N(Cc2ccc(Br)cc2)Cc2ccc(C(=O)O)cc2)c1	G9a inh inconclusive
CN(C)c1ccc(C(C(=O)NCc2ccccc2)N(Cc2cccnc2)C(=O)c2snc(C(N)=O)c2N)cc1 (stereo unspecified)	G9a inh 50.1µM (no result: Tau fluor counter, Tau ThT inhib, Tau fibril FP)
CN(C)CCCNCCCNC(=O)/C(=N\O)c1ccccc1	G9a inh 50.1µM (no result: Tau ThT inhib)
CCOc1ccc(C(=O)CSc2nnc(C3CC3)n2C)cc1	Sfp inh inconclusive, G9a inh inconclusive
Cc1cc(C)n2nc(C(=O)Nc3nnc(C4CC4)s3)nc2n1	Sfp inh 50µM, G9a inh inconclusive
O=C(COc1coc(CN2CCc3ccccc32)cc1=O)Nc1ccccc1	none (no result: Sfp inh, Tau fluor counter, Coupling enz, Tau ThT inhib, Tau fibril FP)
CCc1ccccc1NC(=O)C1CCCN(C(=O)c2cnn(-c3ccccc3)c2-n2cccc2)C1 (stereo unspecified)	none (no result: Sfp inh, Coupling enz)
COc1ccc(COC(=O)c2cccc(S(=O)(=O)N3CCCC3)c2)cc1F	none (no result: Tau fluor counter, Coupling enz, Tau ThT inhib, Tau fibril FP)
Cc1cc(C)nc(N/N=C/c2ccccc2OCc2cccc(Br)c2)n1	none
C[n+]1c(/C=C/c2ccc(O)cc2)ccc2ccccc21	G9a inh 17.8µM (no result: Tau fluor counter, Tau ThT inhib, Tau fibril FP)
Cc1ccc(C(=O)CSc2nc(N)cc(=O)[nH]2)cc1	none
CCN1CCCc2cc(CN(CCN3CCOCC3)C(=S)Nc3ccccc3OC)ccc21	G9a inh 25µM, Tau ThT inhib inconclusive
Cc1nc2c(O)cccc2cc1CO	Sfp inh 71µM, G9a inh 10µM, Coupling enz -37
COCCn1c(=O)[nH]c2cc(C(=O)NCCN3CCN(c4ccc(OC)cc4)CC3)ccc2c1=O	G9a inh 10µM
Cc1ccc(N2CCOCC2)c2c1C(=O)c1ccccc1C2=O	G9a inh 3.5µM
Cc1cccc(NCc2ccc(O)c3ncccc23)c1C	G9a inh 0.4µM, Tau ThT inhib inconclusive
CCn1c(SCC(=O)N/N=C/C=C/c2ccco2)nnc1-c1ccccc1	G9a inh 16µM, Tau ThT inhib inconclusive, Tau fibril FP inconclusive
Nc1c(C(=O)Nc2ccccc2F)sc2nc(-c3cccnc3)ccc12	Sfp inh inconclusive, Tau fluor counter inconclusive (no result: G9a inh, Tau ThT inhib)
Cc1cc(C)c(C#N)c(SCCN2CCOCC2)n1	none (no result: G9a inh)
N#Cc1ccc(NC(=O)COCc2cc(-c3ccc4c(c3)OCO4)on2)cc1	Tau fibril FP inconclusive (no result: Sfp inh, Coupling enz)
Cc1cc(C)c(OCC(O)CN2CCN(c3ccccn3)CC2)c(C)c1 (stereo unspecified)	G9a inh inconclusive
CCCn1c(-c2ccc[nH]c2=O)nc2cc(C)c(C)cc21	none (no result: G9a inh)
S=C(NCc1ccc2[nH]c3c(c2c1)CCCC3)Nc1ccccc1Cl	G9a inh 40µM, Tau fluor counter inconclusive, Tau ThT inhib inconclusive
COc1cc(C2c3c(oc4cc(C)c(C)cc4c3=O)C(=O)N2CCCN2CCOCC2)ccc1O (stereo unspecified)	G9a inh 28.2µM, Tau ThT inhib inconclusive (no result: Sfp inh, Coupling enz)
CCOc1cc(CNC(=O)c2cc(-c3ccccc3)n[nH]2)cc(OCC)c1OCC	none (no result: Sfp inh, Coupling enz)
CCOC(=O)C1CCN(C/C=C/c2ccccc2)CC1	G9a inh 45µM (no result: Tau fluor counter, Tau ThT inhib, Tau fibril FP)
CC(C)CNC(=S)N(CCN(C)C)Cc1cc2cc3c(cc2[nH]c1=O)OCO3	none (no result: Tau fluor counter, Tau ThT inhib, Tau fibril FP)
C#CCOCCOCCOCCNc1nc(N2CCN(C(=O)[C@H](C)n3cc(CCCN=C(N)N)nn3)CC2)nc(N2CCN(C(=O)[C@H](C)n3cc(CCCN=C(N)N)nn3)CC2)n1	G9a inh 79µM
Cc1ccc(N(CC(C)C)S(=O)(=O)c2nnc(NC(=O)c3cccs3)s2)cc1	none (no result: Sfp inh, Coupling enz)
CCC(C)(C)n1nnnc1C(c1cc2cccc(C)c2[nH]c1=O)N1CCN(C(=O)c2ccco2)CC1 (stereo unspecified)	Sfp inh 79µM, G9a inh inconclusive, Tau ThT inhib inconclusive
O=C(c1ccc2c(=O)n(Cc3ccccc3)c(=S)[nH]c2c1)N1CCOCC1	G9a inh inconclusive (no result: Tau fluor counter, Tau ThT inhib, Tau fibril FP)
Cc1ccccc1CN1C(=O)c2ccccc2Sc2ccc(C(=O)NC3CCCC3)cc21	none (no result: Sfp inh, Coupling enz)
CCc1ccc(N/C(=N/c2nc(C)cc(C)n2)NC(C)=O)cc1	none (no result: Tau fluor counter, Tau ThT inhib, Tau fibril FP)
Cc1ccc(C(=O)N2CCN(c3cccc(C)c3C)CC2)o1	G9a inh 70.8µM (no result: Tau fluor counter, Tau ThT inhib, Tau fibril FP)
CCOc1ccc(NC(=O)c2ccc(NCC(=O)N3CCCCCC3)cc2)cc1	G9a inh 25µM, Tau ThT inhib inconclusive
Cc1cc(NC(=S)N(Cc2ccc(Cl)cc2)Cc2ccc(C(=O)O)cc2)ccc1Cl	G9a inh inconclusive
COc1ccc(Nc2cc(C(=O)NC3CCC(C)CC3)c3ccccc3n2)cc1OC (stereo unspecified)	G9a inh inconclusive, Tau fluor counter inconclusive (no result: Sfp inh, Coupling enz)
CC(=O)Nc1ccc(/C=N/NS(=O)(=O)c2cc(C)ccc2C)cc1	G9a inh 50µM
O=C1c2ccccc2NC(c2ccc(O)cc2)N1c1ccccc1 (stereo unspecified)	none (no result: Tau fluor counter, Tau ThT inhib, Tau fibril FP)
COCCN1C(=O)C(=O)/C(=C(/O)c2ccc(S(=O)(=O)N3CCCCC3)cc2)C1c1ccc(OC)cc1 (stereo unspecified)	G9a inh 71µM (no result: Tau fluor counter, Tau ThT inhib, Tau fibril FP)
Cc1ccc(OCC(=O)Nc2sc3c(c2C(N)=O)CCCC3)c(C(C)(C)C)c1	G9a inh inconclusive (no result: Sfp inh, Coupling enz)
COc1ccc(CNC(=O)c2ccc(Br)o2)cc1	G9a inh 20µM
CC[n+]1c(/C=C/c2ccc(OC)c(OC)c2)ccc2ccccc21	none (no result: G9a inh, Tau fluor counter, Tau ThT inhib, Tau fibril FP)
C=CCNC(=S)NNC(=O)COc1ccc(Cl)cc1Cl	G9a inh 10µM
Cc1ccc(S(=O)(=O)c2cn(Cc3cccc(F)c3)c3cc(N4CCCC4)c(F)cc3c2=O)cc1	none (no result: Sfp inh, Coupling enz)

Source: PubChem (National Center for Advancing Translational Sciences (NCATS))
